# In the supplement of paper PMC8728848:
# About 410 targets per protein were measured; listed, in parts, are those with the strongest signals and a random draw of the rest.
# B1: Aap arpt (Staphylococcus epidermidis) (protein)
# chain: NNEAPQMSSTLQAEEGSNAEAPQSEPTKAEEGGNAEAAQSEPTKAEEGGNAEAPQSEPTKAEEGGNAEAAQSEPTKTEEGSNVKAAQSEPTKAEEGSNAEAPQSEPTKTEEGSNAKAAQSEPTKAEEGGNAEAAQSEPTKTEEGSNAEAPQSEPTKAEEGGYAEAPQSEPTKTEEGGNAEAPNVPTIKA
# Tests used:
# Test in all cases: glycan array binding signal (z-score within array); higher = stronger binding
# Conditions in all cases: glycan notation: IUPAC condensed, linker removed
# [1] = target: Fuc(a1-2)Gal(b1-3)GlcNAc(b1-2)Man(a1-3)[Fuc(a1-2)Gal(b1-3)GlcNAc(b1-2)Man(a1-6)]Man(b1-4)GlcNAc(b1-4)GlcNAc
# Procedure, shortened: (§1)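 Glycan array data were curated from 3228 arrays in the Consortium for Functional Glycomics database and kept only where the protein sequence was available. Glycan names were converted to IUPAC-condensed notation, and columns mapping to the same glycan were averaged. The binding signal is a within-array Z-score, averaged across arrays of the same protein sequence at different concentrations or buffers and across linkers. Negative Z-scores can be read as non-binding.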
# [2] = target: Fuc(a1-2)Gal(b1-3)GlcNAc(b1-3)Gal(b1-4)Glc
# Procedure, shortened: as §1
# [3] = target: Fuc(a1-2)Gal(b1-4)GlcNAc(b1-2)Man(a1-3)[Fuc(a1-2)Gal(b1-4)GlcNAc(b1-2)Man(a1-6)]Man(b1-4)GlcNAc(b1-4)[Fuc(a1-6)]GlcNAc
# Procedure, shortened: as §1
# [4] = target: Fuc(a1-2)Gal(b1-4)GlcNAc(b1-3)[Fuc(a1-2)Gal(b1-4)GlcNAc(b1-6)]GalNAc
# Procedure, shortened: as §1
# [5] = target: Fuc(a1-2)[Gal(a1-3)]Gal(b1-4)GlcNAc
# Procedure, shortened: as §1
# [6] = target: Fuc(a1-2)[Gal(a1-3)]Gal(b1-4)GlcNAc(b1-6)GalNAc
# Procedure, shortened: as §1
# [7] = target: Fuc(a1-2)[GalNAc(a1-3)]Gal(b1-3)GlcNAc(b1-3)GalNAc
# Procedure, shortened: as §1
# [8] = target: Fuc(a1-2)[GalNAc(a1-3)]Gal(b1-4)GlcNAc(b1-3)GalNAc
# Procedure, shortened: as §1
# [9] = target: Fuc(a1-3)[Gal(b1-4)]GlcNAc(b1-3)Gal(b1-4)[Fuc(a1-3)]GlcNAc(b1-3)Gal(b1-4)[Fuc(a1-3)]GlcNAc
# Procedure, shortened: as §1
# [10] = target: Fuc(a1-3)[Gal(b1-4)]GlcNAc(b1-6)GalNAc
# Procedure, shortened: as §1
# [11] = target: Fuc(a1-3)[Gal(b1-4)]GlcNAc(b1-6)[Gal(b1-3)GlcNAc(b1-3)]Gal(b1-4)Glc
# Procedure, shortened: as §1
# Fuc(a1-4)GlcNAc = target: Fuc(a1-4)GlcNAc
# Procedure, shortened: as §1
# [12] = target: Gal(a1-3)Gal(b1-3)GlcNAc(b1-2)Man
# Procedure, shortened: as §1
# [13] = target: Gal(a1-3)Gal(b1-4)GlcNAc(b1-6)GalNAc
# Procedure, shortened: as §1
# [14] = target: Gal(b1-3)GalNAc(b1-4)Gal(b1-4)Glc
# Procedure, shortened: as §1
# [15] = target: Gal(b1-3)GlcNAc(b1-3)Gal(b1-4)GlcNAc
# Procedure, shortened: as §1
# [16] = target: Gal(b1-3)GlcNAc(b1-3)Gal(b1-4)GlcNAc(b1-6)[Gal(b1-3)GlcNAc(b1-3)]Gal(b1-4)Glc
# Procedure, shortened: as §1
# [17] = target: Gal(b1-3)GlcNAc(b1-6)[Gal(b1-3)]GalNAc
# Procedure, shortened: as §1
# [18] = target: Gal(b1-3)[Fuc(a1-4)]GlcNAc(b1-2)Man(a1-3)[Gal(b1-3)[Fuc(a1-4)]GlcNAc(b1-2)Man(a1-6)]Man(b1-4)GlcNAc(b1-4)[Fuc(a1-6)]GlcNAc
# Procedure, shortened: as §1
# [19] = target: Gal(b1-3)[Fuc(a1-4)]GlcNAc(b1-3)Gal(b1-4)[Fuc(a1-3)]GlcNAc
# Procedure, shortened: as §1
# [20] = target: Gal(b1-3)[Fuc(a1-4)]GlcNAc(b1-6)GalNAc
# Procedure, shortened: as §1
# [21] = target: Gal(b1-4)GlcNAc(b1-2)Man(a1-3)[Gal(b1-4)GlcNAc(b1-2)Man(a1-6)]Man(b1-4)GlcNAc(b1-4)[Fuc(a1-6)]GlcNAc
# Procedure, shortened: as §1
# [22] = target: Gal(b1-4)GlcNAc(b1-2)[Gal(b1-4)GlcNAc(b1-4)]Man(a1-3)[GlcNAc(b1-4)][Gal(b1-4)GlcNAc(b1-2)[Gal(b1-4)GlcNAc(b1-6)]Man(a1-6)]Man(b1-4)GlcNAc(b1-4)GlcNAc
# Procedure, shortened: as §1
# [23] = target: Gal(b1-4)GlcNAc(b1-3)Gal(b1-4)GlcNAc(b1-3)Gal(b1-4)GlcNAc(b1-2)Man(a1-3)[Gal(b1-4)GlcNAc(b1-3)Gal(b1-4)GlcNAc(b1-3)Gal(b1-4)GlcNAc(b1-2)Man(a1-6)]Man(b1-4)GlcNAc(b1-4)[Fuc(a1-6)]GlcNAc
# Procedure, shortened: as §1
# [24] = target: Gal(b1-4)GlcNAc(b1-3)Gal(b1-4)GlcNAc(b1-3)[Gal(b1-4)GlcNAc(b1-3)Gal(b1-4)GlcNAc(b1-6)]GalNAc
# Procedure, shortened: as §1
# [25] = target: Gal(b1-4)GlcNAc(b1-3)Gal(b1-4)GlcNAc(b1-6)[Gal(b1-3)]GalNAc
# Procedure, shortened: as §1
# Gal3S(b1-3)GalNAc = target: Gal3S(b1-3)GalNAc
# Procedure, shortened: as §1
# Gal3S6S(b1-4)GlcNAc6S = target: Gal3S6S(b1-4)GlcNAc6S
# Procedure, shortened: as §1
# Gal6S(b1-3)GlcNAc = target: Gal6S(b1-3)GlcNAc
# Procedure, shortened: as §1
# Gal6S(b1-4)Glc = target: Gal6S(b1-4)Glc
# Procedure, shortened: as §1
# [26] = target: GalNAc(b1-3)Gal(a1-4)Gal(b1-4)GlcNAc(b1-3)Gal(b1-4)Glc
# Procedure, shortened: as §1
# GalNAc(b1-4)GlcNAc = target: GalNAc(b1-4)GlcNAc
# Procedure, shortened: as §1
# GalNAc4S6S(b1-4)GlcNAc = target: GalNAc4S6S(b1-4)GlcNAc
# Procedure, shortened: as §1
# [27] = target: GlcNAc(a1-4)Gal(b1-4)GlcNAc(b1-3)Gal(b1-4)[Fuc(a1-3)]GlcNAc(b1-3)Gal(b1-4)[Fuc(a1-3)]GlcNAc
# Procedure, shortened: as §1
# [28] = target: GlcNAc(b1-3)Gal(b1-4)GlcNAc(b1-6)[Gal(b1-3)]GalNAc
# Procedure, shortened: as §1
# GlcNAc(b1-6)GalNAc = target: GlcNAc(b1-6)GalNAc
# Procedure, shortened: as §1
# Kdn(a2-6)Gal(b1-4)GlcNAc = target: Kdn(a2-6)Gal(b1-4)GlcNAc
# Procedure, shortened: as §1
# [29] = target: Man(a1-2)Man(a1-2)Man(a1-6)[Man(a1-3)]Man
# Procedure, shortened: as §1
# [30] = target: Man(a1-3)[Man(a1-6)]Man(b1-4)GlcNAc(b1-4)[Fuc(a1-6)]GlcNAc
# Procedure, shortened: as §1
# [31] = target: Neu5Ac(a2-3)Gal(b1-3)GalNAc(b1-4)[Neu5Ac(a2-3)]Gal(b1-4)Glc
# Procedure, shortened: as §1
# [32] = target: Neu5Ac(a2-3)Gal(b1-3)]Neu5Ac(a2-3)Gal(b1-4)]GlcNAc
# Procedure, shortened: as §1
# [33] = target: Neu5Ac(a2-3)Gal(b1-4)GlcNAc(b1-2)Man(a1-3)[Neu5Ac(a2-3)Gal(b1-4)GlcNAc(b1-2)Man(a1-6)]Man(b1-4)GlcNAc(b1-4)GlcNAc
# Procedure, shortened: as §1
# [34] = target: Neu5Ac(a2-3)Gal(b1-4)GlcNAc(b1-3)Gal(b1-4)GlcNAc(b1-6)[Gal(b1-3)]GalNAc
# Procedure, shortened: as §1
# [35] = target: Neu5Ac(a2-3)Gal(b1-4)GlcNAc(b1-3)Gal(b1-4)[Fuc(a1-3)]GlcNAc
# Procedure, shortened: as §1
# [36] = target: Neu5Ac(a2-3)Gal(b1-4)GlcNAc(b1-6)[Gal(b1-3)]GalNAc
# Procedure, shortened: as §1
# [37] = target: Neu5Ac(a2-3)Gal(b1-4)[Fuc(a1-3)]GlcNAc(b1-3)GalNAc
# Procedure, shortened: as §1
# Neu5Ac(a2-3)GalNAc = target: Neu5Ac(a2-3)GalNAc
# Procedure, shortened: as §1
# [38] = target: Neu5Ac(a2-6)Gal(b1-4)GlcNAc(b1-2)Man(a1-6)[GlcNAc(b1-2)Man(a1-3)]Man(b1-4)GlcNAc(b1-4)GlcNAc
# Procedure, shortened: as §1
# [39] = target: Neu5Ac(a2-6)Gal(b1-4)GlcNAc(b1-2)[Neu5Ac(a2-6)Gal(b1-4)GlcNAc(b1-4)]Man(a1-3)[GlcNAc(b1-4)][Neu5Ac(a2-6)Gal(b1-4)GlcNAc(b1-4)Man(a1-6)]Man(b1-4)GlcNAc(b1-4)GlcNAc
# Procedure, shortened: as §1
# [40] = target: Neu5Ac(a2-6)Gal(b1-4)GlcNAc(b1-3)Gal(b1-4)GlcNAc(b1-6)[Gal(b1-3)]GalNAc
# Procedure, shortened: as §1
# [41] = target: Neu5Ac(a2-6)Gal(b1-4)GlcNAc(b1-3)[Neu5Ac(a2-6)Gal(b1-4)GlcNAc(b1-6)]GalNAc
# Procedure, shortened: as §1
# [42] = target: Neu5Ac(a2-6)Gal(b1-4)GlcNAc(b1-6)[Gal(b1-3)]GalNAc
# Procedure, shortened: as §1
# [43] = target: Neu5Ac(a2-8)Neu5Ac(a2-3)Gal(b1-3)GalNAc(b1-4)[Neu5Ac(a2-3)]Gal(b1-4)Glc
# Procedure, shortened: as §1
binder,measurement,setting,value
B1,glycan array binding signal (z-score),[1],1.6
same,glycan array binding signal (z-score),[2],0.811
same,glycan array binding signal (z-score),[3],-0.547
same,glycan array binding signal (z-score),[4],-1.34
same,glycan array binding signal (z-score),[5],0.036
same,glycan array binding signal (z-score),[6],-0.475
same,glycan array binding signal (z-score),[7],-0.103
same,glycan array binding signal (z-score),[8],-0.617
same,glycan array binding signal (z-score),[9],0.278
same,glycan array binding signal (z-score),[10],0.096
same,glycan array binding signal (z-score),[11],-0.249
same,glycan array binding signal (z-score),Fuc(a1-4)GlcNAc,0.688
same,glycan array binding signal (z-score),[12],-0.261
same,glycan array binding signal (z-score),[13],3.25
same,glycan array binding signal (z-score),[14],0.305
same,glycan array binding signal (z-score),[15],-1.2
same,glycan array binding signal (z-score),[16],0.709
same,glycan array binding signal (z-score),[17],0.662
same,glycan array binding signal (z-score),[18],2.23
same,glycan array binding signal (z-score),[19],-1.72
same,glycan array binding signal (z-score),[20],-0.35
same,glycan array binding signal (z-score),[21],0.746
same,glycan array binding signal (z-score),[22],-1.6
same,glycan array binding signal (z-score),[23],2.73
same,glycan array binding signal (z-score),[24],2.68
same,glycan array binding signal (z-score),[25],2.97
same,glycan array binding signal (z-score),Gal3S(b1-3)GalNAc,0.361
same,glycan array binding signal (z-score),Gal3S6S(b1-4)GlcNAc6S,1.02
same,glycan array binding signal (z-score),Gal6S(b1-3)GlcNAc,-1.93
same,glycan array binding signal (z-score),Gal6S(b1-4)Glc,-0.15
same,glycan array binding signal (z-score),[26],-0.809
same,glycan array binding signal (z-score),GalNAc(b1-4)GlcNAc,-0.143
same,glycan array binding signal (z-score),GalNAc4S6S(b1-4)GlcNAc,1.06
same,glycan array binding signal (z-score),[27],2.41
same,glycan array binding signal (z-score),[28],-0.695
same,glycan array binding signal (z-score),GlcNAc(b1-6)GalNAc,3.2
same,glycan array binding signal (z-score),Kdn(a2-6)Gal(b1-4)GlcNAc,2.33
same,glycan array binding signal (z-score),[29],-0.012
same,glycan array binding signal (z-score),[30],1.13
same,glycan array binding signal (z-score),[31],-1.39
same,glycan array binding signal (z-score),[32],2.21
same,glycan array binding signal (z-score),[33],3
same,glycan array binding signal (z-score),[34],-0.491
same,glycan array binding signal (z-score),[35],-0.571
same,glycan array binding signal (z-score),[36],0.944
same,glycan array binding signal (z-score),[37],0.511
same,glycan array binding signal (z-score),Neu5Ac(a2-3)GalNAc,-0.745
same,glycan array binding signal (z-score),[38],2.64
same,glycan array binding signal (z-score),[39],-0.548
same,glycan array binding signal (z-score),[40],0.045
same,glycan array binding signal (z-score),[41],-1.09
same,glycan array binding signal (z-score),[42],0.173
same,glycan array binding signal (z-score),[43],-1.08
